# High-throughput results deposited in PubChem by National Center for Advancing Translational Sciences (NCATS).
# An excerpt weighted towards active compounds, which were near 12% of everything screened.
# G9a block = G9a (human) methyltransferase inhibition; Q96KQ7; Potency, µM (titrated, usually from 102 µM), for inactives: at the highest dose activity, negative = inhibition, most hits filed as inhibitors; 350,000 tested, 8.8% active; G9a H3K9 monomethylation, AlphaScreen, 2 h; note: % is set by controls: 0 for no effect and ±100 for the full control effect; nearly all actives have a fitted effect of over 75% in size
#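 Step 1: enzyme (final 20 nM) with compound, 15 min RT. Step 2: substrate peptide 500 nM and SAM 20 uM, 2 h RT. Step 3: anti-H3K9me1 antibody and AlphaScreen beads, 10 min, then plate read.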
# BAZ2B block = blocks human BAZ2B; AlphaScreen BAZ2B-H3K14Ac peptide displacement; 360,000 tested, 4.4% active; Potency, µM (top dose mostly 114 µM), inactives show top-dose activity change, negative = inhibition, actives largely listed as inhibitors; Q9UIF8; note: % is set by controls: 0 for no effect and ±100 for the full control effect; nearly all actives have a fitted effect of over 60% in size
#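 AlphaScreen displacement of biotin-H3(5-23)K14Ac peptide (50 nM final) from BAZ2B (50 nM final) in PBS pH 7.4, 0.01% Tween-20; complex preformed 30 min RT, then compounds (top 110 uM) 30 min RT, beads 20 min dark.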
# HP1b chromo inh = HP1-beta chromodomain-methylated histone interaction inhibition; AlphaScreen HP1-beta / biotin-H3K9me3 peptide binding; Potency, µM (series often up to 114 µM), inactives show top-dose activity change, negative = inhibition, most hits filed as inhibitors; 390,000 tested, 0.56% active; AID 540317; note: nearly all actives have a fitted effect of over 70% in size
#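 AlphaScreen: HP1-beta (50 nM) preformed 30 min with biotin-H3(1-18)K9me3 peptide (50 nM) in PBS pH 7.4, 0.01% Tween-20. Compound added for 30 min at RT, then streptavidin donor/nickel chelate acceptor beads (10 ug/mL) for 30 min.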
# Sfp inh = inhibitors of Bacillus subtilis Sfp phosphopantetheinyl transferase; Q9F4F7; Biochemical Sfp PPTase activity, qHTS; Potency, µM, for inactives: largest response in the series, negative = inhibition, actives largely listed as inhibitors; 310,000 tested, 3.5% active;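 note: the enzyme is Sfp with the accession as filed and its product quenches rhodamine fluorescence; 0% = enzyme reaction without inhibitor and -100% = no enzyme wells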
#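 Step 1, compound plus 15 nM Sfp-PPTase, 15 min, room temperature. Step 2, add rhodamine-CoA (5 uM) and BHQ-2-YbbR (12.5 uM). Step 3, read 525/598 nm fluorescence at 0 and 30 min.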
# JMJD2A Tudor inh = blocks the human JMJD2A Tudor domain; O75164; AlphaScreen JMJD2A-Tudor / H3K4me3 peptide binding; Potency, µM (titrated, usually from 114 µM), for inactives: top-dose activity change, negative = inhibition, hits mostly inhibitors; 390,000 tested, 4.4% active; AID 504339; note: % is set by controls: 0 for no effect and ±100 for the full control effect; nearly all actives have a fitted effect of over 50% in size
# L3MBTL1 block = inhibitors of human L3MBTL1. Q9Y468. AlphaScreen L3MBTL1–H3K9me1 peptide binding. Potency, µM (doses to about 57.1 µM), inactives show top-dose activity, negative = inhibition, usual class: inhibitors. 230,000 tested, 0.66% active. AID 485360; note: % is set by controls: 0 for no effect and ±100 for the full control effect; nearly all actives have a fitted effect of over 60% in size
# Target sequence (Q9Y468 whole entry, looked up): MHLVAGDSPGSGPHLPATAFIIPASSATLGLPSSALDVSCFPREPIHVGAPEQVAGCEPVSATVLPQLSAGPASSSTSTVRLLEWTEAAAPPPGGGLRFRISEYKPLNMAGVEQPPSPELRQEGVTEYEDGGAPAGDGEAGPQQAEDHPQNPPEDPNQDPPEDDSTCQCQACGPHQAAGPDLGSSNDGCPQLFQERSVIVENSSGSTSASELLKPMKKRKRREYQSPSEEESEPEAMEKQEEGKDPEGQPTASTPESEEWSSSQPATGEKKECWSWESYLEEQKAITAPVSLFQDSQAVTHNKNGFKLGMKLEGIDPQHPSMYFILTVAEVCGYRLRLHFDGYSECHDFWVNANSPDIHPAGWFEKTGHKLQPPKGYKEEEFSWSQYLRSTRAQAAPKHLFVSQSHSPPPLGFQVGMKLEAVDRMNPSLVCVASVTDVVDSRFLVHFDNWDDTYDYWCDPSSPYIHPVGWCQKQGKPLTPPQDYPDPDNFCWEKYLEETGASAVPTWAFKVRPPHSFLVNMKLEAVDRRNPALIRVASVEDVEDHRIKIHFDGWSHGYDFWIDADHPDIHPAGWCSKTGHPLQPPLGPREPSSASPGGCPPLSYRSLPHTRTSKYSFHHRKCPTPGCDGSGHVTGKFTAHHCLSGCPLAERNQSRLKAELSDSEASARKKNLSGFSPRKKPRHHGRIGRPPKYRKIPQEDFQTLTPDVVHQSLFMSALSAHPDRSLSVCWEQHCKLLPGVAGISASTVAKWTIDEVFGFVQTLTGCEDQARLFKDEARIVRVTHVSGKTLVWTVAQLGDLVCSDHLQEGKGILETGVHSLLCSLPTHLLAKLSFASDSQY
#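 L3MBTL1 50 nM + b-AHA-H3(1-15)K9me1 75 nM, 30 min RT; compound added, 30 min RT; streptavidin donor/Ni-chelate acceptor beads 10 ug/mL each final, 30 min RT dark; AlphaScreen read.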
# Numbers without * were called inactive; ? = inconclusive; / = not tested or not shown; [ ] = dose if it differs, or a comment. Calls come from the whole dose curve; as a rule, active = well fitted curve in the direction sought with a large enough effect; inconclusive = small, poorly fitted or top-dose-only effect, or another doubt; inactive = no such curve, though single readings can be large; an effect the other way counts as inactive or inconclusive. Potency is the fitted concentration of half-maximal effect.
SMILES,G9a block,BAZ2B block,HP1b chromo inh,Sfp inh,JMJD2A Tudor inh,L3MBTL1 block
CC1CCc2sc(C(=O)Nc3ccc(N4CCOCC4)cc3)cc2C1 (configuration not stated),32µM*,?,?,0%,?,-2%
Cc1ccc(NC(=O)Cn2ccn(-c3ccc(F)c(F)c3)c(=O)c2=O)cc1C,-2%[59 µM],-4%,-1%,/,-21%,/
C#CCOCCOCCOCCNc1nc(N2CCN(C(=O)[C@H](CCC(=O)O)n3cc([C@@H](N)[C@H](C)CC)nn3)CC2)nc(N2CCN(C(=O)[C@H](CCCCN)n3cc([C@@H](N)CC(N)=O)nn3)CC2)n1,/,/,-14%,/,5.6µM*,-7%
C=CCn1c(C(CC)CC(C)(C)O)n[nH]c1=S (configuration not stated),-2%[59 µM],-39%,/,-12%,-16%,-2%
C#CCOCCOCCOCCNc1nc(N2CCN(C(=O)[C@H](CCCCN)n3cc(CN)nn3)CC2)nc(N2CCN(C(=O)[C@H](CCCN=C(N)N)n3cc(C(N)[C@H](C)CC)nn3)CC2)n1 (some centres not stated),/,/,18%,/,79µM*,-2%
O=C(CSc1nnc(-c2ccccc2)c(-c2ccccc2)n1)Nc1ccccc1Cl,?,?,-27%,/,-35%,/
Cc1ccc(CN2CCN(/N=C/c3ccc(C)s3)CC2)c(C)c1,?,35µM*,?,19%,45µM*,-20%
CCCN(C(=O)c1sc2nc3n(c(=O)c2c1C)CCCC3)c1ccccc1C,?,?,26%,/,-30%,/
C=CCN1C(=O)/C(=C/c2ccc(-c3ccc(F)cc3)o2)SC1=S,?,?,-20%,56µM*,?,/
Cc1occc1C(=O)/C(C#N)=C/c1ccc(O)c(Br)c1,50µM*,-38%,-9%,8%,-22%,/
CC(C)[C@@H](CC(=O)N[C@@H]1CCNC[C@H]1C(=O)N[C@H](CC(=O)N[C@@H](CCC(=O)O)CC(=O)O)Cc1ccccc1)NC(=O)C[C@H](Cc1c[nH]c2ccccc12)NC(=O)[C@@H]1CCCC[C@H]1N,/,/,/,-16%,/,/
CCC(CO)Oc1cc(NCc2ccc(C)cc2)c2ncn(C(C)C)c2c1 (configuration not stated),/,/,-3%,/,56µM*,-14%
O=C(COC(=O)c1ccc2c(c1[N+](=O)[O-])C(=O)c1ccccc1C2=O)NC1CC1,35µM*,-10%,37%,8%,-16%,-5%
Cc1ccc(-n2c(SCC(=O)Nc3ccc4c(c3)OCO4)nnc2-c2cccs2)cc1,?,11%,30%,-10%,56µM*,0%
CCCC(=O)NC(c1ccc(C)cc1)c1ccc2cccnc2c1O (configuration not stated),-4%,14µM*,56%,24%,56µM*,-26%
CCOc1ccc(C(=O)COC(=O)Cc2n[nH]c(=O)c3ccccc23)cc1,-37%,9%,21%,/,-2%,-7%
CC1(C)Cc2ccccc2C(=O)N1,6%[59 µM],8%,38%,11%,-4%,-7%
COc1cc(OC)c(NC(=O)CN2CCCN(Cc3ccccc3C)S2(=O)=O)cc1Cl,10%[59 µM],-14%,18%,/,-10%,/
CCn1c(C(=O)O)c(CC(=O)Nc2ccc(Br)cc2C)c2ccccc21,-35%,-21%,14%,13%,3%,/
C[C@H]1CN([C@@H](C)CO)C(=O)c2cccc(NC(=O)C3CC3)c2O[C@H]1CN(C)Cc1ccncc1,/,/,48%,/,-10%,4%
COc1ccccc1CN(Cc1cccnc1)S(=O)(=O)c1ccc(-n2cnnn2)c(OC)c1,8%,-1%,-7%,3%,-11%,/
CCOC(=O)CCN1C(=O)c2ccccc2Sc2ncccc21,19%,5%,14%,5%,-8%,/
C=CC1=C(C(=O)O)N2C(=O)[C@@H](NC(=O)/C(=N\O)c3csc(N)n3)[C@H]2SC1 (stereo in doubt),/,/,5%,/,20µM*,/
O=C1c2ccccc2C(=O)N1c1noc2ccccc12,/,/,/,/,-5%,/
COc1ccc(-n2c(-c3ccc(Br)cc3)n[nH]c2=S)cc1,-28%[0.501 µM],-37%,44%,-10%,32µM*,1%[2.29 µM]
SMILES,G9a block,BAZ2B block,HP1b chromo inh,Sfp inh,JMJD2A Tudor inh,L3MBTL1 block
CC(=O)c1ccc(Nc2ccc([N+](=O)[O-])c3nonc23)cc1,?,?,-9%,5%,-30%,-16%
CCOC(=O)C1CCN(c2cc3c(cc2NC(=O)c2ccc(OC)c(OC)c2)n(C)c(=O)n3C)CC1,-9%[59 µM],?,50%,-1%,-13%,/
CC#CCN1c2ccccc2[C@]23C[C@@H](C(=O)OC)N(S(=O)(=O)c4cccs4)C2=NC(C(=O)OC)=C(C(=O)OC)[C@H]13,/,/,/,-5%,/,/
CCOC(=O)c1ccc(NC(=O)CC2OCCN(CC)C2=O)cc1 (configuration not stated),?,-16%,29%,-7%,-25%,-19%
COc1ccc(NC(=O)Nc2ccc3c(c2)C(=O)N([C@H](C)CO)C[C@H](C)[C@@H](CN(C)C(=O)Nc2ccc(C(F)(F)F)cc2)O3)cc1,/,/,11%,/,-22%,-9%
CCOc1ccccc1N1CCN(C(=O)c2cc3cc(OC)ccc3[nH]2)CC1,35µM*,?,-9%,-26%,?,/
CCOC(=O)OCC1OC(c2cc(C)cc(C)c2)C=CC1OC(=O)OCC (configuration not stated),/,/,/,10%,/,/
Cc1cc(=O)[nH]c2nnc(SCc3cccc(F)c3)n12,1%[59 µM],-2%,0%,/,-16%,/
O=C(O)C1Nc2c(cccc2C(F)(F)F)C2C=CCC12 (configuration not stated),2.5µM*,40µM*,/,50µM*,/,/
CC(C)(C)c1ccc(CN2N=Nc3ccccc3S2(=O)=O)cc1,-24%[0.0925 µM],-11%,-11%,2.8µM*,-12%,10%
O=C(O)/C=C\C(=O)Nc1ccccc1N1CCN(c2ccccc2)CC1,45µM*,?,22%,?,-21%,/
C=CCN1C(=O)c2ccc(C(=O)N(C)CC(=O)Nc3ccccc3C(F)(F)F)cc2C1=O,/,-2%,27%,17%,-8%,/
O=c1cc(Br)c(O)c(Br)cc1Br,/,/,?,/,22µM*,/
Cc1ccc(C(CC(=O)c2ccc(Cl)cc2)C(=O)O)cc1 (configuration not stated),0%,-6%,32%,10%,7%,12%
O=C(OCC#CCSc1nnc(-c2cccc3ccccc23)o1)c1ccc(F)nc1,/,/,/,/,20%,/
COc1ccc(CNCc2cccc3ccccc23)cc1,/,?,?,-23%,18µM*,5%
Cc1cc(C)c(S(=O)(=O)c2cccc(C(F)(F)F)c2)c(=O)[nH]1,-1%,5%,37%,4%,7%,/
